Results taken from ChEMBL document CHEMBL3988442, “University of Dundee, Small-Polar-MMV Screening Library” (2021).

target: AMP-activated protein kinase, AMPK (Homo sapiens) (UniProt P54646+O43741+P54619+Q9UGJ0+Q9Y478+Q13131+Q9UGI9); assay: AMP-dependent Kinase enzyme assay. An in vitro enzyme assay that detects ADP turnover that is directly proportional to AMPK activity. This uses naive AMPK that is activated during the assay with MK-8722; format: functional; set-up: scale not given: direction of the effect not stated beside the values; conditions: 30 µM

| SMILES | Percent Effect |
| --- | --- |
| C=Cn1ncc(CN2CCC(c3ncc(Cl)cc3S(C)(=O)=O)CC2)c1C | -0.153% |
| CN(CCc1ccccn1)CCc1nccs1 | 0.423% |
| C=C(C)COc1cccc(CNCc2nc3ccccc3c(=O)[nH]2)c1 | 1.56% |
| N#CC1COCCN1C(=O)c1ccc2cc[nH]c2c1 (stereo not given) | 6.24% |
| O=S(=O)(c1cc(F)ccc1N1CC(n2cccn2)C1)C(F)(F)F | 26.5% |
| COc1cccc(C(C(=O)O)N2CCSCC2)c1F (stereo not given) | -1.18% |
| CN(CCCOc1ccccc1Cl)C(=O)CN1C[C@@H]2CC[C@H](CC1=O)N2 | 10.1% |
| c1ccc(Cc2noc(-c3ccc(NCC4COCCO4)nc3)n2)cc1 (stereo not given) | 8.79% |
| CS(=O)(=O)c1ccccc1NC(=O)N[C@@H]1c2ccccc2C[C@@H]1O | 6.87% |
| Cc1ccc(C(=O)NCCC2CN(C3CCCC3)CCO2)c(C)c1 (stereo not given) | 4.11% |
| CN1CC(C(=O)NCCc2ccc(Br)cc2F)CC1=O (stereo not given) | 7.63% |
| COc1ccc(CCCC(=O)N2CCCC(n3cncn3)C2)cc1 (stereo not given) | 4.51% |
| CC(C)C1CCCN1C(=O)Nc1ccc(=O)n(C)c1 (stereo not given) | 56.6% |
| CC(c1ccncn1)N(C)S(=O)(=O)NCc1ccccc1 (stereo not given) | -13.5% |
| COc1ccccc1-c1cccc(C2CCCN(C3CCOCC3)C2)n1 (stereo not given) | -7.08% |
| COc1nccc(N2CC[C@@H](N3CCC(O)CC3)[C@H](O)C2)c1C#N | 5.62% |
| CN(C)c1ccccc1C(=O)N1CCCC(c2ccc(C(=O)O)cc2)C1 (stereo not given) | -3.47% |
| COCC(=O)NCc1ccc(-c2ncncc2C(=O)N(C)C)cc1 | 5.99% |
| COc1ccc(C)cc1CN(CC(N)=O)C(C)C | 0.855% |
| O=C1CCCN1C1CCCN(CCn2cc(Cl)cn2)C1 (stereo not given) | 7.29% |

| SMILES | Percent Effect |
| --- | --- |
| COc1ccc(NCCC(=O)NCc2cccnc2N(C)C)cc1 | 22.9% |
| CCN(CC)c1ncccc1CNCc1cc2ccccc2s1 | -4.57% |
| O=C(c1coc(COc2ccccc2F)n1)N1CCC[C@H]1CO | 8.7% |
| Cc1noc(C)c1C(=O)N[C@@H]1CC[C@@H](Oc2ccccc2)[C@@H]1O | 18.4% |
| CCc1nn(C)c(Cl)c1CN1CCC2(C1)CN(C)C(=O)O2 (stereo not given) | 6.22% |
| Cc1cccc(C)c1NC(=O)NCC1CCCN(C2CCOCC2)C1 (stereo not given) | 5.67% |
| CCc1nc(C)c(C(=O)N2C[C@@H](C(=O)O)[C@H](C3CC3)C2)s1 | 2.29% |
| Cc1nc(CNCc2cccc(OC34CCCN(CC3)C4)c2)n[nH]1 (stereo not given) | -7.43% |
| Cc1cnn(C2CN(CCOc3ccc(C#N)cc3)C2)c1 | 5.88% |
| CC(=O)N1CCC(NC(=O)CN2CCCc3c(C)ccc(F)c32)CC1 | 5.92% |
| Cc1nc2c(c(=O)[nH]1)CN(C(=O)CC[C@@H]1CCCN3CCCC[C@H]13)C2 | 16.1% |
| CCc1cc(=O)n(CCNC(=O)Nc2ccc(OC(F)(F)F)cc2)cn1 | -3.24% |
| CCC[C@@H]1CN(Cc2cnc3c(S(C)(=O)=O)cnn3c2)C[C@H]1N(C)C | -10.1% |
| Cc1cc(C)cc(NCCC(=O)NCc2cccnc2N(C)C)c1 | -2.62% |
| COCC1CCN(C(=O)c2cc(O)nc(CC(C)C)c2)CC1 | -1.75% |
| CN(Cc1cn(CC2CCNCC2)nn1)CC1CCCCO1 (stereo not given) | 7.46% |
| CCc1ccc(CCn2cnc(C#N)n2)cc1 | -0.907% |
| CCc1ccc(C(=O)NC2CCN(c3ccn(C)n3)C2)o1 (stereo not given) | 1.78% |
| COc1cc2ncn(Cc3ncc[nH]3)c(=O)c2cc1OC | -1.8% |
| COCCN(C)C[C@@H]1CN(c2nc(C)cc(C)n2)C[C@@H]1CO | 2.16% |
